From PubChem BioAssay
APP 5UTR inh – inhibitors of APP translation via 5'UTR reporter, primary screen, APP 5'UTR luciferase, SH-SY5Y cells | inhibition, % at 2 µM | 0.82% of 190,000 active | SH-SY5Y APP 5'UTR-luciferase reporter, luminescence;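 active = inhibition above a set limit, derived from the sample mean plus 3 SD, cut at about 45% in these data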
IEC-6 cytotox – cytotoxicity in IEC-6 intestinal epithelial cells, primary screen, cytotoxicity control for KLF5 inhibitor project, cell-based, luminescence. IEC-6 cytotoxicity, luminescence viability. inhibition, % at 5 µM. 0.78% of 290,000 active; in the data active = inhibition above about 22%
Ba/F3 V617F tox – reduced viability of JAK2V617F-dependent Ba/F3 cells, primary screen, JAK2V617F inhibitor project, cell-based, Ba/F3 EpoR-JAK2V617F, luminescence; ATP luminescence; inhibition, % at 5.6 µM; 1.1% of 220,000 active; AID 1446, 2008;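 active = inhibition above the campaign mean plus 3 SD over all tested compounds, cut at about 24% in these data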;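 note: cytokine-independent growth of Ba/F3 cells driven by EpoR plus mutant JAK2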
KLF5 inh – KLF5 expression inhibitors, primary screen, DLD-1 cells, luminescence; DLD-1 KLF5 promoter-luciferase reporter; inhibition, % at 5 µM; 0.23% of 290,000 active; AID 1700, 2009;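 active = inhibition above a per-plate limit of that plate's mean compound inhibition plus 3 SD, cut at about 60% in these data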;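 note: higher means less KLF5 promoter-driven luciferase light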
BaF3 parental – parental Ba/F3 cell viability inhibition, counter-screen for JAK2V617F inhibitor project, murine pro-B, CellTiter-Glo luminescence | CellTiter-Glo ATP luminescence | inhibition, % at 5.6 µM | 1.1% of 220,000 active;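 active = inhibition above a per-campaign cutoff, the mean inhibition of all tested compounds plus 3 SD, cut at about 27% in these data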
Numbers stand for hits; - = inactive; . = no result given. The list is not random: actives were taken first. Their share in the collection is about 1.8%.

SMILES	APP 5UTR inh	IEC-6 cytotox	Ba/F3 V617F tox	KLF5 inh	BaF3 parental
COC(=O)c1ccc(C(=O)OC)c(NC(=S)N2CCN(c3cccc(Cl)c3)CC2)c1	-	-	-	-	-
CCC(C)[C@H](N)C(=O)NC[C@H]1CC[C@H](C(=O)N[C@@H](Cc2ccccc2)C(=O)O)CC1 (stereo partly specified)	.	-	.	-	.
O=C1NC(=S)N/C1=C\c1ccc(N2CCOCC2)cc1	-	-	-	-	-
Cn1cc([N+](=O)[O-])c(C(=O)Nc2cc(Oc3cccnc3)cc([N+](=O)[O-])c2)n1	96	24	66	-	51
Cc1nnc(N/N=C/c2ccc(Br)cc2)n1N	.	-	.	-	.
CN1/C(=C\C(=S)NC(=O)c2ccccc2Cl)C(C)(C)c2ccccc21	-	-	70	-	63
COCCNC(=S)Nc1ccccc1Cc1ccccc1	-	-	-	-	-
CC1(C)CC(N2CCN(Cc3ccccc3)CC2)=CC(=[N+]2CCCCC2)C1	.	-	80.1	-	70.7
O=C(Nc1ccccc1F)C1COc2ccccc2O1 (stereo unspecified)	.	-	.	-	.
Cc1cc2nc(C)n(CCCNC(=O)Nc3cccc4ccccc34)c2cc1C	-	-	-	-	-
CN(C(=O)COc1ccccc1C(=O)NCCOc1ccccc1)c1ccccc1	-	-	-	-	36
Cc1cc2nc3c(=O)[nH]c(=S)[nH]c3nc2cc1NC(=O)C(F)(F)F	.	-	.	-	.
CN1/C(=C\C(=O)COc2ccc3c(c2)OCO3)C(C)(C)c2ccccc21	-	-	64.0	-	62.5
COc1ccc2c(c1OC)C(=O)OC2Nc1nc(-c2ccc([N+](=O)[O-])cc2)cs1 (stereo unspecified)	.	-	-	-	-
COc1ccc(CCc2nnc(CCC(=O)NCc3ccc4ncccc4c3)o2)cc1	-	-	-	-	-
Cc1ccc(-c2nc(NC(=O)c3nn(C)cc3[N+](=O)[O-])sc2C)cc1	95	-	77	-	81
CCOc1ncccc1C(=O)OCC(=O)c1cc(OC)c(OC)c(OC)c1	.	-	-	-	-
CCCCSc1nnc(-c2ccc(C)cc2)n1C	-	-	31	-	35
Nc1nc(N)c2cc(Sc3ccc4ccccc4c3)ccc2n1	.	81	96	-	101
CN1/C(=C\C(=O)COC(=O)c2ccc(O)cc2)C(C)(C)c2ccccc21	.	-	-	-	-
COc1ccc(NS(=O)(=O)c2ccc(N3CCOCC3)c(NC(=O)c3ccc(OC)cc3)c2)cc1	-	-	41.5	-	42.1
Cc1ccc(C(=O)c2ccc(O)cc2)cc1C	-	-	-	-	-
Cc1[nH]c2ccccc2c1-c1nc2ccccc2[nH]1	-	-	-	-	30
CCn1nccc1C(=O)Nc1ccc(C(=O)OC(C)C)cc1	.	-	.	-	.
Cc1onc(-c2ccccc2Cl)c1C(=O)N1CCN(C=O)CC1	.	-	.	-	.
SMILES	APP 5UTR inh	IEC-6 cytotox	Ba/F3 V617F tox	KLF5 inh	BaF3 parental
CC1=C([N+](=O)[O-])C(c2cccc(Br)c2)C2=C(N1)c1ccccc1C2=O (stereo unspecified)	86	77	77	-	76
COc1ccc(N(C(=O)c2ccco2)C(C(=O)NC2CCCCC2)c2cccs2)cc1OC (stereo unspecified)	-	-	-	-	-
Cc1[nH]n(C2=NCCS2)c(=O)c1N=Nc1cccc(C(F)(F)F)c1	53	-	-	-	-
CC(C)N(Cc1cc2ccccc2[nH]c1=O)C(=O)C1CCCCC1	-	-	-	-	28
Clc1ccc(-c2c[n+](Cc3cccc(Cl)c3)c3n2CCC3)cc1	-	-	77	-	64
Cc1ccc(-c2cn(-c3ccccc3)c3[n+]2CCCS3)cc1	-	-	77	-	67
Clc1ccc(-n2cc(-c3ccc(Br)cc3)[n+]3c2CCCCC3)cc1	.	-	55	-	60
CN1/C(=C\C(=O)C[n+]2ccc3ccccc3c2)C(C)(C)c2ccccc21	-	-	41.2	-	42.0
O=C1C(Cl)=C(Nc2ccccc2)C(=O)c2ccccc21	96	-	-	-	-
Cc1c(C(=O)NCC2CCCO2)oc2ccc(S(=O)(=O)N3CCCC3)cc12 (stereo unspecified)	-	-	-	-	-
C=CCn1c(COc2ccccc2F)nnc1SCCN1C(=O)c2ccccc2C1=O	-	-	-	-	-
O=S(=O)(Nc1nc2ccccc2nc1NCc1ccco1)c1ccc(F)cc1	.	-	-	-	-
COc1cc(C(=O)NNC(=S)NC(=O)c2ccc3c(c2)OCO3)cc(OC)c1OC	.	-	-	-	-
CCOC(=O)Cn1c2c(c(=N)c3c1CCC3)CCCC2	-	-	-	-	-
Cc1ccc(/C=N/NC(=S)NC(C)C)o1	72.4	-	-	-	-
O=C(Cc1cccs1)NCc1ccc(Cl)cc1Cl	.	-	.	-	.
COc1ccc(-n2nc(C)c3c(=O)c4c([nH]c32)CCCC4)cc1	.	-	.	-	.
COc1ccc(NS(=O)(=O)c2ccc(N3CCOCC3)c(NC(=O)c3ccco3)c2)cc1	-	-	35	-	42
NS(=O)(=O)c1ccc(CCNS(=O)(=O)Cc2ccc(Cl)cc2)cc1	.	-	.	-	.
Cc1cnc(NC(=O)c2cccc(S(=O)(=O)N3CC(C)OC(C)C3)c2)s1 (stereo unspecified)	-	-	-	-	-
O=C(c1ccccc1)C1C(c2ccccc2)C1[N+](=O)[O-] (stereo unspecified)	.	-	-	-	-
COC(=O)c1ccc2c(c1)C(C)(C)C(/C=C/c1ccc(O)cc1)=[N+]2C	-	-	-	-	29
C=CCN(c1ccc(C(=O)Nc2ccc(C)c(C)c2)cc1)S(C)(=O)=O	-	-	-	-	-
Cc1oc(-c2ccc(Cl)cc2)nc1CN1CCC(C(=O)NCc2cccnc2)CC1	-	-	-	-	-
COc1ccc(NS(=O)(=O)c2ccc(N3CCOCC3)c(NC(=O)C(C)C)c2)cc1	-	-	40	-	58
SMILES	APP 5UTR inh	IEC-6 cytotox	Ba/F3 V617F tox	KLF5 inh	BaF3 parental
CCC(=O)N1CCc2cc(S(=O)(=O)CCC(=O)Nc3ccc(CC)cc3)ccc21	-	-	-	-	93
COc1cccc(C(=O)Nc2nc3ccccc3[nH]2)c1	-	-	-	-	-
Cc1ccc(NC(=S)N(CCN(C)C)C(C)c2ccco2)cc1Cl (stereo unspecified)	.	-	27	-	30
O=C(CN(Cc1ccccc1)S(=O)(=O)c1ccccc1)N/N=C/c1ccc([N+](=O)[O-])cc1	-	-	-	-	95
COc1ccc(C)cc1Nc1n[n+](-c2ccccc2)c(-c2ccc(N(C)C)cc2)s1	.	-	.	-	.
COc1ccc(NC(=O)C2CCCN2C(=O)NC2CCCCC2)cc1 (stereo unspecified)	.	-	.	-	.
O=C1/C(=C/c2ccncc2)CCC/C1=C\c1ccncc1	82	-	-	-	-
COc1ccc(NC(=O)CNC(=O)Cn2cnc3sc4c(c3c2=O)CCCC4)cc1OC	.	-	.	-	.
COc1ccccc1CN1CC(=O)N2CSC[C@H]2C1=O	.	-	.	-	.
Cc1ccc(NC(=O)c2ccc([N+](=O)[O-])o2)cc1S(=O)(=O)N1CCOCC1	58	-	-	-	-
COCCN(Cc1cc2cc3c(cc2nc1Cl)OCO3)C(=O)c1ccc(C)cc1	-	-	-	-	-
CCCC(=O)N1CCN(c2ccc(NC(=O)c3ccc([N+](=O)[O-])o3)cc2Cl)CC1	98	-	94	-	82
